In all, about 350,000 compounds went through this assay and about 6,000 (1.7%) were called active. Inconclusive results (about 5%) are left out. No stated cut-off is given here; in the data, active means CPE inhibition above about 20% (passing the limit was not always enough); inconclusive means no clear call, values can overlap the other calls; tested in BHK-21 cells. The full list was thinned out, with actives kept by preference.

This assay can be described thus: protection of cells from dengue 2 killing – plate reader, single concentration, primary screen (AID 651640).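 Further: 0% = median of neutral control wells and 100% = median of positive control wells.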 As to conditions: DENV2-infected cells, cytopathic effect rescue, at 9.99 µM, stronger effect = higher value. (Protection from cytopathic effect is a common read-out in antiviral testing.)
Turning to `Cc1noc(C)c1NC(=O)Nc1ccc2c(c1)C(=O)N([C@@H](C)CO)C[C@H](C)[C@H](CN(C)S(=O)(=O)c1cn(C)cn1)OCCCC[C@@H](C)O2`, the CPE inhibition was -4.2% (inactive).
Consider `O=C(c1ccccc1F)N1C[C@H]2[C@@H](c3ccccc31)[C@@H](CO)N2C(=O)c1ccc(F)cc1`, for which the CPE inhibition was -13.2% (inactive).
With `CCCNC(=O)c1cc2c(c(-c3cccc(-c4ccc(C#N)cc4)c3)n1)[C@@H](CCO)N(C(=O)CC)C2`, the CPE inhibition was 4.99% (inactive).
With `Nc1ncnc2c1ncn2[C@@H]1O[C@H](C(=O)N[C@@H](CCc2ccccc2)C(=O)N2CCCN(Cc3cccs3)CC2)[C@@H](O)[C@H]1O` the figure was -8.03% (inactive); with `C[C@@H]1CN([C@@H](C)CO)C(=O)Cc2cc(NC(=O)Nc3ccc(F)cc3)ccc2O[C@@H]1CN(C)S(=O)(=O)c1ccccc1`, 76.2% (active).
With `C[C@H](CO)N1C[C@H](C)[C@H](CN(C)Cc2ccncc2)Oc2ccc(N(C)C)cc2C1=O` the figure was 24.8% (active); with `C[C@H](CO)N1C[C@H](C)[C@@H](CN(C)S(=O)(=O)c2ccccc2)OCCCC[C@H](C)Oc2ccc(NC(=O)NC3CCCCC3)cc2C1=O`, -3.62% (inactive); with `CO[C@H]1CN(C)C(=O)c2ccc(NC(=O)Nc3ccc(Cl)cc3)cc2OC[C@H](C)N(C(=O)Nc2c(C)noc2C)C[C@@H]1C`, 1.51% (inactive).
On to `C[C@@H]1CCCCO[C@H](CN(C)S(=O)(=O)c2cccs2)[C@H](C)CN([C@H](C)CO)C(=O)c2cc(NC(=O)c3ccccc3)ccc2O1`, for which the CPE inhibition is 56.2% (active).
With `Cc1ccc(-c2ccc(CN3C(C(C)C)C(=O)N(Cc4cn(CCC5OCCCO5)nn4)CCS3(=O)=O)cc2)cc1` (stereo not drawn) the figure was 102% (active); with `C[C@@H]1CN([C@H](C)CO)C(=O)c2cc(NC(=O)NC3CCCCC3)ccc2O[C@H]1CN(C)S(C)(=O)=O`, 2.68% (inactive).
Regarding `C[C@@H]1CN([C@@H](C)CO)C(=O)c2cc(C#CCc3ccccc3)cnc2O[C@@H]1CN(C)C(=O)C1CCOCC1`, the CPE inhibition is 95.4% (active).
Next, `O=C(C[C@H]1CC[C@H]2[C@@H](COC[C@H](O)CN2CCC(F)(F)F)O1)N1CCC(Cc2ccccc2)CC1`: 0.858% (inactive); `Cc1c(C(=O)NCCN2C(=O)S/C(=C\c3cccs3)C2=O)cccc1[N+](=O)[O-]`: 27% (active).
For the molecule `CO[C@@H]1CN(C)C(=O)c2cc(NC(=O)C3CCOCC3)ccc2OC[C@H](C)N(Cc2cccnc2)C[C@@H]1C`, the CPE inhibition was -1.61% (inactive).
In the case of `COc1ccc(N(C(=O)c2cccnc2)S(=O)(=O)c2ccc(OC)c(OC)c2)cc1`, the CPE inhibition was 29.9% (active).
`CO[C@@H]1CN(C)C(=O)c2cc(NC(=O)c3ccccc3)ccc2OC[C@@H](C)N(C(C)=O)C[C@@H]1C`: the CPE inhibition was -5.72% (inactive).
As for `C[C@H]([C@@H](O)[C@@H](O)[C@@H](C)C(C)(C)C)[C@H]1CC[C@H]2C3CC[C@H]4C[C@H](OS(=O)(=O)O)[C@@H](OS(=O)(=O)O)C[C@]4(C)[C@H]3CC[C@]12C` (stereo partly drawn), the CPE inhibition was -2.49% (inactive).
Next, `CC(C)CNc1cccc2c1S(=O)(=O)N[C@H](C)CO2`: 2.95% (inactive); `C[C@H]1CN([C@@H](C)CO)S(=O)(=O)c2ccc(C#Cc3cccc(F)c3)cc2O[C@@H]1CN(C)S(=O)(=O)c1cn(C)cn1`: -0.538% (inactive); `C[C@H](CO)N1C[C@H](C)[C@H](CN(C)S(C)(=O)=O)Oc2ccc(NC(=O)c3ccncc3)cc2CC1=O`: -1.49% (inactive).
Next, `C[C@H](CO)N1C[C@H](C)[C@@H](CN(C)C(=O)c2ccccc2)OCCCC[C@H](C)Oc2ccc(NC(=O)c3ccccc3)cc2C1=O`: 13.1% (inactive); `C[C@H]1CN([C@@H](C)CO)C(=O)c2cc(NC(=O)C3CC3)ccc2O[C@@H]1CN(C)S(=O)(=O)c1cn(C)cn1`: -4.92% (inactive).
Next, `O=C(NCc1ccccc1Cl)[C@H]1[C@H](CO)[C@H]2Cn3c(cccc3=O)[C@H]2N1C(=O)C1CCC1`: -3.74% (inactive).
For `CC(C)CC#Cc1cnc2c(c1)C(=O)N([C@@H](C)CO)C[C@H](C)[C@@H](CN(C)C(=O)c1ccc(F)cc1)O2`, the CPE inhibition is -4.54% (inactive).
With `O=C(N[C@H](Cc1ccccc1)C(=O)N1CCCN(Cc2cccs2)CC1)[C@H]1O[C@@H](n2ccc(=O)[nH]c2=O)[C@H](O)[C@@H]1O` the figure was -10.6% (inactive); with `O=C(c1ccc(C(F)(F)F)cc1)N1CCC(=O)N([C@H](COCc2ccccc2)Cc2ccccc2)CC1`, -2.73% (inactive); with `O=C(Cc1ccccn1)N[C@H]1CC[C@@H](CC(=O)N2CCCCC2)O[C@@H]1CO`, -2.26% (inactive).
Next, `CCS(=O)(=O)Nc1ccc2c(c1)C(=O)N(C)[C@H]1CC[C@@H](CC(=O)N3CCCCC3)O[C@H]1CO2`: -4.09% (inactive); `CC/C=C/C(=O)N1CC2(CC(c3cccc(NC(=O)CC)c3)=NO2)C[C@H]1C(N)=O` (stereo partly drawn): -7.83% (inactive).
Next, `O=C(NCC1CC1)[C@@H]1[C@@H](CO)[C@@H]2Cn3c(ccc(-c4ccncc4)c3=O)[C@@H]2N1Cc1cocn1`: 6.32% (inactive); `C[C@@H]1CCCCO[C@@H](CN(C)S(=O)(=O)c2cn(C)cn2)[C@H](C)CN([C@@H](C)CO)C(=O)c2cc(NC(=O)Nc3ccccc3)ccc2O1`: -1.09% (inactive); `COc1ccc(Cn2cc(CN3CCS(=O)(=O)N(Cc4ccc(-c5cccc(Cl)c5)cc4)C(C)C3=O)nn2)cc1` (stereo not drawn): 3.05% (inactive).
Consider `COCCn1c(SCC(=O)Nc2cc(Cl)ccc2OC)nc2c(c1=O)SC(C)C2` (stereo not drawn), for which the CPE inhibition was 1.59% (inactive).
With `O=C(NCC1CC1)[C@@H]1[C@@H](CO)[C@@H]2Cn3c(ccc(-c4ccccc4)c3=O)[C@H]1N2Cc1nccs1` the figure was -2.52% (inactive).
With `CCCCCCCCCCCCN1[C@@H](CC(C)=O)c2cc(F)cc(F)c2S1(=O)=O` the figure was 37.7% (active).
Next, `C[C@@H]1CN([C@@H](C)CO)C(=O)Cc2cc(NC(=O)Cc3ccccc3)ccc2O[C@H]1CN(C)Cc1ccc(C(=O)O)cc1`: -5.69% (inactive); `OC[C@H]1[C@H](c2ccc(-c3cccnc3)cc2)[C@H]2CN(Cc3ccccn3)CCCCN21`: 3.13% (inactive); `COc1ccccc1C(=O)NCCC(=O)NN1C(=O)NC2(CCCCC2)C1=O`: 0.164% (inactive).
`C[C@@H]1CN([C@H](C)CO)C(=O)c2cc(NC(=O)Nc3ccccc3)ccc2O[C@@H](C)CCCCO[C@H]1CN(C)Cc1ccc(C(F)(F)F)cc1`: the CPE inhibition is -1.92% (inactive).
`CN1CCN(C(=O)C[C@H]2CC[C@H]3[C@@H](COC[C@H](O)CN3CC3CCOCC3)O2)CC1`: the CPE inhibition is -5% (inactive).
For the molecule `COc1ccc(S(=O)(=O)N(C)C[C@@H]2OCCCC[C@@H](C)Oc3ccc(NC(=O)CCCN(C)C)cc3C(=O)N([C@@H](C)CO)C[C@@H]2C)cc1`, the CPE inhibition is 0.066% (inactive).
With `CO[C@@H]1CN(C)C(=O)c2ccc(NC(=O)C3CC3)cc2OC[C@H](C)N(C(C)=O)C[C@H]1C` the figure was 7.67% (inactive); with `O=C(NCc1ccccc1)[C@H]1CCCN1C(=O)[C@@H]1CCCN1C(=O)c1ccc(Cl)cc1Cl`, 40.8% (active).
With `O=C(OCc1ccccc1)N1CCC2CC1c1ccc(-c3ccc4c(c3)OCO4)cc12` (stereo not drawn) the figure was 59.5% (active).
With `CO[C@H]1CN(C)C(=O)c2ccc(NC(=O)C3CC3)cc2OC[C@H](C)N(C(=O)CN2CCOCC2)C[C@@H]1C` the figure was -2.69% (inactive); with `Cc1ccc(S(=O)(=O)Nc2ccc3c(c2)C(=O)N([C@H](C)CO)C[C@H](C)[C@@H](CN(C)S(=O)(=O)c2cn(C)cn2)OCCCC[C@H](C)O3)cc1`, 39.2% (active); with `O=C(NCc1ccccc1)[C@@H]1CCCN1C(=O)[C@H]1CCCN1C(=O)c1cccc(Cl)c1`, -9.03% (inactive).

Source of the values: PubChem BioAssay AID651640 (Broad Institute, 2012).
